Screening results deposited in PubChem BioAssay by National Center for Advancing Translational Sciences (NCATS).
HCV inhibitor: qHTS Assay for Inhibitors of Hepatitis C Virus (HCV); Huh7.5.1 HCVcc-Cre infection, luciferase reporter, 44 h; Potency, µM (doses to about 41.8 µM), inactives show top-dose activity change, negative = inhibition, hits mostly inhibitors; 340,000 compounds, 3.4% hits; AID 651820, 2012; note: potency is the fitted concentration of half-maximal effect; % is set by controls: 0 for no effect and ±100 for the full control effect
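Seed cells (1,000/well) for 4 h; treat with compound and infect with HCVcc-Cre, moi about 0.5. Incubate 44 h, then detect luciferase activity.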
FMDV inh: High Throughput Screening for Foot and Mouth Disease Virus Antivirals; 410,000 compounds, 1.2% hits; AID 1159524, 2015; Potency, µM (highest dose often 57.9 µM), inactives show at the highest dose activity change, negative = inhibition, hits mostly inhibitors; FMDV antiviral cell-based qHTS; calls by dose curve; tested in HEK293T cells; note: read-out not given here; potency is the fitted concentration of half-maximal effect; % is set by controls: 0 for no effect and ±100 for the full control effect; nearly all actives have a fitted effect of over 45% in size
Shiga inhibitor: A qHTS for Small Molecule Inhibitors of Shiga Toxin | Vero cells, Shiga toxin protein synthesis inhibition reporter | inhibition, % at 38.7 µM | 290,000 compounds, 9.2% hits | AID 2315, 2010; in the data active = inhibition mostly above about 28%, no sharp cut-off; inactive = mostly below about 43%; note: 0% is about no effect
Marburg entry inh: qHTS for inhibitors of binding or entry into cells for Marburg Virus | Marburg virus pseudotyped entry inhibition, cell reporter | Potency, µM (series often up to 37.8 µM), for inactives: at the highest dose activity change, negative = inhibition, usual class: inhibitors | 300,000 compounds, 1.8% hits; calls by dose curve; tested in HEK293 cells; note: potency is the fitted concentration of half-maximal effect; % is set by controls: 0 for no effect and ±100 for the full control effect
LASV entry inh: qHTS for Inhibitors of binding or entry into cells for Lassa Virus | Potency, µM (highest dose often 37.9 µM), for the others: at the top dose activity change, negative = inhibition, usual class: inhibitors | Lassa virus pseudotype entry inhibition, cell reporter | AID 540256, 2011 | 300,000 compounds, 1.2% hits; calls by dose curve; tested in HEK293 cells; note: potency is the fitted concentration of half-maximal effect; % is set by controls: 0 for no effect and ±100 for the full control effect; nearly all actives have a fitted effect of over 50% in size
Cycloheximide cs: Cycloheximide Counterscreen for Small Molecule Inhibitors of Shiga Toxin; cell reporter, cycloheximide protein synthesis inhibition counterscreen; max response, %; 300,000 compounds, 12% hits; in the data active = max response mostly above about 13%, no sharp cut-off; inactive = mostly below about 14%; note: read at 38.3 µM for the half of the compounds with a filed dose; 0% is about no effect
HCV inh confirm: qHTS Assay for Inhibitors of Hepatitis C Virus (HCV): Confirmation Assay for Cherry-picked Compounds; shares compounds with HCV inhibitor; HCVcc-Cre infectious virus cell assay, luciferase, inhibition; Potency, µM (doses to about 41.8 µM), for the others: at the highest dose activity, negative = inhibition, usual class: inhibitors; 640 compounds, 78% hits; AID 720575, 2013; note: potency is the fitted concentration of half-maximal effect; nearly all actives have a fitted effect of over 80% in size
HCV cytotox: qHTS Assay for Inhibitors of Hepatitis C Virus (HCV): Cytotoxicity Counterscreen for Cherry-picked Compounds. shares compounds with HCV inhibitor. HCV host cell line cytotoxicity counterscreen. Potency, µM (highest dose often 41.8 µM), without a hit: at the highest dose activity change, negative = cytotoxicity, most hits filed as inhibitors. 640 compounds, 22% hits. AID 720576, 2013;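 note: potency is the fitted concentration of half-maximal effect; 44 h compound exposure; % is set by controls: 0 for no effect and ±100 for the full control effect; nearly all actives have a fitted effect of over 55% in size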
Starred values were filed as active, the others as inactive; ? = inconclusive; . = no result shown; [ ] = dose if it differs, or a comment. In the library only some 13% were active in any assay of this set; here they are far more common. Unless noted, calls come from the whole dose curve; as a rule, active = well fitted curve in the direction sought with a large enough effect; inconclusive = small, poorly fitted or top-dose-only effect, or another doubt; inactive = no such curve, though single readings can be large; an effect the other way counts as inactive or inconclusive.

SMILES	HCV inhibitor	FMDV inh	Shiga inhibitor	Marburg entry inh	LASV entry inh	Cycloheximide cs	HCV inh confirm	HCV cytotox
Cc1cccc(C(=O)Nc2nnc(S(=O)(=O)N(C)Cc3ccccc3)s2)c1	.	6%	.	.	1%[46.1 µM]	.	.	.
C/C(=N\Nc1ccc2nncn2n1)c1ccccn1	2µM*	23%	8	?	?	-2	5.6µM*	?
CCn1c(NCc2ccco2)nc2c1c(=O)n(C)c(=O)n2C	7%	-22%	18	0%	17%	2	.	.
COC(C/C=C\[C@H](O)COCc1ccccc1)OC	4%	-4%	.	.	.	.	.	.
O=C(Cn1cnc2c(cnn2-c2ccc(F)cc2)c1=O)OCc1ccccc1	7%	7%	-9	4%	-22%	3	.	.
Cc1cc(NCc2ccccn2)n2nc(C)c(-c3ccc(Cl)cc3)c2n1	4.5µM*	-27%	-13	10µM*	?	5	11µM*	-28%
N#C/C(=C\c1cc([N+](=O)[O-])c(N2CCCCC2)cc1N1CCCCC1)c1nn(-c2ccccc2)c(N)c1C#N	?	-8%	-12	12%	-11%	7	10µM*	40%
CC(C)N1CCC(N2CCN(Cc3ccc(-c4ccccc4Cl)o3)CC2CCO)CC1 (configuration not stated)	4µM*	-20%	-8	?	?	-1	6.3µM*	28%
O=C(NC1CCS(=O)(=O)C1)/C(=C/c1ccco1)NC(=O)c1ccccc1 (configuration not stated)	7.1µM*	-10%	-5	14%	9%	-4	0%	18%
CC(=O)c1cccc(NC(=O)NC2CCCc3ccccc32)c1 (configuration not stated)	?	12%	17	.	.	0	.	.
CCN(CC)CCCN1C(=O)C(=O)/C(=C(/O)c2ccc3c(c2)CC(C)O3)C1c1cccnc1 (configuration not stated)	.	.	18	-1%	.	2	.	.
COc1ccc(-c2cc(C(=O)OCC(=O)Nc3ccc4c(c3)OCO4)c3ccccc3n2)cc1	-1%	7%	21	-23%	-16%	6	.	.
COc1ccc(/C=C/C(=O)O)cc1OC	2%	2%	-4	10%	-3%	-4	.	.
COc1cccc(C(=O)NNC2=CC(=O)CC(C)(C)C2)c1	0%	11%	4	6%	-5%	-3	.	.
O=C(Nc1cccc(C(F)(F)F)c1)C1CCN(S(=O)(=O)c2ccc(N3CCCC3=O)cc2)CC1	6.3µM*	?	9	.	.	6	8.9µM*	14µM*
COc1ccc2ncc3c(-c4ccccc4)nn(-c4ccc(C)c(C)c4)c3c2c1	.	-13%	.	2%[46.1 µM]	6%[46.1 µM]	.	.	.
N#Cc1ccccc1OCCn1cncn1	1%	7%	-3	.	.	-2	.	.
COc1cccc(C(=O)Nc2ccc3c(c2)CCCN3C(=O)c2cccs2)c1OC	4.5µM*	-15%	49*	.	?	26*	25µM*	?
COc1ccc(/C=N\NC(=O)c2ccccc2Br)cc1COc1c(F)c(F)cc(F)c1F	5µM*	-21%	-11	6.3µM*	?	-2	4.4µM*	22µM*
O=c1cc[nH]c2cc(C(F)(F)F)ccc12	17%	.	-10	-3%	7%	-4	.	.
O=[N+]([O-])c1ccc(/C=[N+](\[O-])[C@@H]2CCCC[C@@H]2/[N+]([O-])=C/c2ccc([N+](=O)[O-])o2)o1	?	32µM*	17	?	?	7	?	?
COc1ccc(NC(=O)c2cccc(S(=O)(=O)N3CCN(c4ccccc4)CC3)c2)c(OC)c1	?	-10%	.	?	-24%	.	22µM*	9%
